Records with an inconclusive call do not appear. Calls of active or inactive are those of the source. Calls come from the whole dose curve; as a rule, active = well fitted curve in the direction sought with a large enough effect; inconclusive = small, poorly fitted or top-dose-only effect, or another doubt; inactive = no such curve, though single readings can be large; an effect the other way counts as inactive or inconclusive.
Assays:
HACAT = assay: qHTS assay to identify novel small-molecules to repurpose for Merkel cell carcinoma treatment (AID 1296009); conditions: MCC and control cell lines, CellTiter-Glo viability, 72 h; at 44.8 µM (top of the series) unless noted; note: nearly all actives have a fitted effect of over 60% in size
Summary of the method: (§1)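 Dose-response viability screen; 72 hr exposure at 37 degree celsius; CellTiter-Glo added, 10 min room temperature, luminescence read; RLUs scaled between no-cell and DMSO wells.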

CAOV3 = assay: Primary qHTS to identify gynecologic anti-cancer compounds using libraries of approved drugs and bioactive compounds (AID 1345084); conditions: Gynecologic cancer cell panel viability, ATPlite luminescence, 48 h; series mostly up to 57.5 µM; note: % is set by controls: 0 for no effect and ±100 for the full control effect; nearly all actives have a fitted effect of over 55% in size
Summary of the method: (§2)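 Cell viability after 48 h drug treatment, ATPlite luminescence readout; five doses.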

CASKI = assay: as above; conditions: Gynecologic cancer cell panel viability, ATPlite luminescence, 48 h; series mostly up to 57.5 µM
Summary of the method: as §2

Es-2 = assay: as above; conditions: Gynecologic cancer cell panel viability, ATPlite luminescence, 48 h; series mostly up to 57.5 µM
Summary of the method: as §2

HeLa = assay: as above; conditions: Gynecologic cancer cell panel viability, ATPlite luminescence, 48 h; series mostly up to 57.5 µM
Summary of the method: as §2

JEG-3 = assay: as above; conditions: Gynecologic cancer cell panel viability, ATPlite luminescence, 48 h; series mostly up to 57.5 µM
Summary of the method: as §2

Tov-21-G = assay: as above; conditions: Gynecologic cancer cell panel viability, ATPlite luminescence, 48 h; series mostly up to 57.5 µM
Summary of the method: as §2

Tov112D = assay: as above; conditions: Gynecologic cancer cell panel viability, ATPlite luminescence, 48 h; series mostly up to 57.5 µM
Summary of the method: as §2

C33A = assay: as above; conditions: Gynecologic cancer cell panel viability, ATPlite luminescence, 48 h; series mostly up to 57.5 µM
Summary of the method: as §2

OV90 = assay: as above; conditions: Gynecologic cancer cell panel viability, ATPlite luminescence, 48 h; series mostly up to 57.5 µM
Summary of the method: as §2

PA-1 = assay: as above; conditions: Gynecologic cancer cell panel viability, ATPlite luminescence, 48 h; series mostly up to 57.5 µM
Summary of the method: as §2

SKOV3 = assay: as above; conditions: Gynecologic cancer cell panel viability, ATPlite luminescence, 48 h; series mostly up to 57.5 µM
Summary of the method: as §2

HEK293T [1] = assay: qHTS assay to identify novel small-molecules to repurpose for Merkel cell carcinoma treatment (AID 1296009); conditions: MCC and control cell lines, CellTiter-Glo viability, 72 h; at 44.8 µM (top of the series) unless noted; note: nearly all actives have a fitted effect of over 60% in size
Summary of the method: as §1

Hek293T [2] = assay: Primary qHTS to identify gynecologic anti-cancer compounds using libraries of approved drugs and bioactive compounds (AID 1345084); conditions: Gynecologic cancer cell panel viability, ATPlite luminescence, 48 h, control line for the selectivity index; series mostly up to 57.5 µM; note: % is set by controls: 0 for no effect and ±100 for the full control effect; nearly all actives have a fitted effect of over 55% in size
Summary of the method: as §2

O=C(CCCCC1CCCCC1)N1CCC(c2cnc[nH]2)CC1
inactive: outcome (HACAT) | Potency (CAOV3) | outcome (CASKI) | Potency (Es-2) | Potency (HeLa) | Potency (JEG-3) | Potency (Tov-21-G) | Potency (Tov112D)

O=C(O)CC(CCc1ccccc1)OC1OC(CO)C(O)C(O)C1O (configuration not stated)
inactive: outcome (HACAT) | Potency (C33A) | outcome (CASKI) | Potency (Es-2) | Potency (HeLa) | Potency (JEG-3) | Potency (OV90) | Potency (PA-1) | Potency (SKOV3) | Potency (Tov-21-G) | Potency (Tov112D)

O=C1C[C@@]2(C(=O)N1)C(=O)N(Cc1ccc(Br)cc1F)C(=O)c1cccn12
inactive: outcome (HEK293T [1]) | Potency (C33A) | Potency (CAOV3) | outcome (CASKI) | Potency (Es-2) | Potency (HeLa) | Potency (Hek293T [2]) | Potency (JEG-3) | Potency (OV90) | Potency (PA-1) | Potency (Tov-21-G) | Potency (Tov112D)

O=C(O)c1ccnc(-c2cc(C(=O)NCCc3ccccc3)ccn2)c1
inactive: outcome (HACAT) | Potency (CAOV3) | outcome (CASKI) | Potency (Es-2) | Potency (HeLa) | Potency (Hek293T [2]) | Potency (JEG-3) | Potency (OV90) | Potency (PA-1) | Potency (SKOV3) | Potency (Tov-21-G) | Potency (Tov112D)

CC1(C)CC[C@]2(C(=O)O)CC[C@]3(C)C(=CCC4[C@@]5(C)CC[C@H](O[C@H]6O[C@H](C(=O)O)[C@@H](O)[C@H](O[C@@H]7O[C@H](CO)[C@H](O)[C@H](O)[C@H]7O)[C@H]6O)C(C)(C)C5CC[C@]43C)[C@@H]2C1 (some centres not stated)
inactive: outcome (HEK293T [1]) inactive [at 9.27 µM] | activity change, negative = cytotoxicity (C33A) 17.4% [at 11.6 µM] | activity change, negative = cytotoxicity (CAOV3) 23.8% [at 11.6 µM] | activity change, negative = cytotoxicity (CASKI) 10.6% [at 11.6 µM] | activity change, negative = cytotoxicity (Es-2) 0.636% [at 11.6 µM] | activity change, negative = cytotoxicity (HeLa) -3.8% [at 11.6 µM] | activity change, negative = cytotoxicity (Hek293T [2]) 18.4% [at 11.6 µM] | activity change, negative = cytotoxicity (JEG-3) -1.28% [at 11.6 µM] | activity change, negative = cytotoxicity (OV90) -6.58% [at 11.6 µM] | activity change, negative = cytotoxicity (PA-1) 2% [at 11.6 µM] | activity change, negative = cytotoxicity (Tov-21-G) 6.29% [at 11.6 µM] | activity change, negative = cytotoxicity (Tov112D) -0.0817% [at 11.6 µM]

C/C=C/C=C/C=C/C(=O)O[C@@H]1[C@@H](OC)C2=C(C(=O)N(C(CCC(=O)O)C(=O)O)C2)[C@@]2(C)CCCC(C)(C)[C@H]12 (some centres not stated)
inactive: outcome (HEK293T [1]) inactive [at 17.4 µM] | Potency (C33A) | Potency (CAOV3) | outcome (CASKI) | Potency (Es-2) | Potency (HeLa) | Potency (Hek293T [2]) | Potency (JEG-3) | Potency (OV90) | Potency (PA-1) | Potency (Tov-21-G) | Potency (Tov112D)

C=C[C@H]1[C@H](O[C@@H]2O[C@H](CO)[C@@H](O)[C@H](O)[C@H]2O)OC=C2C(=O)N3Cc4c([nH]c5ccccc5c4=O)[C@@H]3C[C@H]21
inactive: outcome (HEK293T [1]) inactive [at 17.4 µM] | Potency (C33A) | Potency (CAOV3) | outcome (CASKI) | Potency (Es-2) | Potency (HeLa) | Potency (Hek293T [2]) | Potency (JEG-3) | Potency (OV90) | Potency (PA-1) | Potency (Tov-21-G) | Potency (Tov112D)

CC1(C)C=Cc2c(ccc3c2N=C2C(C)(C)[C@@H]4C[C@]56CCCN5C(=O)[C@@]4(C[C@]23O)NC6=O)O1
inactive: outcome (HEK293T [1]) inactive [at 17.4 µM] | Potency (C33A) | Potency (CAOV3) | outcome (CASKI) | Potency (Es-2) | Potency (HeLa) | Potency (Hek293T [2]) | Potency (JEG-3) | Potency (OV90) | Potency (PA-1) | Potency (Tov-21-G) | Potency (Tov112D)

C/C(CO)=C1/CCC23COC(C2)C(O)(C(=O)O)CCC13 (configuration not stated)
inactive: outcome (HEK293T [1]) | Potency (C33A) | Potency (CAOV3) | outcome (CASKI) | Potency (Es-2) | Potency (HeLa) | Potency (Hek293T [2]) | Potency (JEG-3) | Potency (OV90) | Potency (PA-1) | Potency (Tov-21-G) | Potency (Tov112D)

COc1c(O[C@@H]2O[C@H](CO)[C@@H](O)[C@H](O)[C@H]2O)c(CCC(=O)O)cc2ccoc12
inactive: outcome (HACAT) | outcome (CASKI) | Potency (Es-2) | Potency (HeLa) | Potency (Hek293T [2]) | Potency (OV90) | Potency (PA-1) | Potency (Tov-21-G) | Potency (Tov112D)

C[C@@H]1C(=O)O[C@H]2[C@H]1CC[C@@]1(C)C(=O)C=C[C@@](C)(O)[C@H]21
inactive: outcome (HEK293T [1]) | Potency (C33A) | Potency (CAOV3) | outcome (CASKI) | Potency (Es-2) | Potency (HeLa) | Potency (Hek293T [2]) | Potency (JEG-3) | Potency (OV90) | Potency (PA-1) | Potency (Tov-21-G) | Potency (Tov112D)

C[C@]12CC/C(=N\OCC(=O)O)C=C1CC[C@@H]1[C@@H]2[C@@H](O)C[C@@]2(C)[C@H]1CC[C@]2(O)C(=O)CO
inactive: outcome (HEK293T [1]) | Potency (C33A) | Potency (CAOV3) | outcome (CASKI) | Potency (Es-2) | Potency (HeLa) | Potency (Hek293T [2]) | Potency (JEG-3) | Potency (OV90) | Potency (PA-1) | Potency (Tov-21-G) | Potency (Tov112D)

CC1CCC2C(C(=O)O)=CC3(O)CC(C)(C)CC123 (configuration not stated)
inactive: outcome (HEK293T [1]) | Potency (C33A) | Potency (CAOV3) | outcome (CASKI) | Potency (Es-2) | Potency (HeLa) | Potency (Hek293T [2]) | Potency (JEG-3) | Potency (OV90) | Potency (SKOV3) | Potency (Tov-21-G) | Potency (Tov112D)

Cc1ccccc1NC(=O)Nc1ccc(CN2C(=O)N([C@@H](CC(C)C)C(=O)N[C@@H](CC(=O)O)c3ccccc3)C(=O)C2(C)C)cc1
inactive: outcome (HEK293T [1]) | Potency (C33A) | Potency (CAOV3) | outcome (CASKI) | Potency (Es-2) | Potency (HeLa) | Potency (Hek293T [2]) | Potency (JEG-3) | Potency (OV90) | Potency (PA-1) | Potency (Tov-21-G) | Potency (Tov112D)

O=C1NC(=O)/C(=C/c2cccc(C(F)(F)F)c2)S1
inactive: outcome (HEK293T [1]) | Potency (C33A) | Potency (CAOV3) | outcome (CASKI) | Potency (Es-2) | Potency (HeLa) | Potency (Hek293T [2]) | Potency (JEG-3) | Potency (OV90) | Potency (PA-1) | Potency (Tov-21-G) | Potency (Tov112D)
